The entries come from a sample that favours hits as a whole.
IL1B secr inh – blocks inflammasome-driven IL-1 beta release. THP-1 LPS/ATP IL-1B secretion, AlphaLISA, 16 h; hits give low values. activity change, % at 57.5 µM. 360,000 compounds, 4.7% hits. AID 743279; in the data active = activity change below about -50%; inconclusive = mostly about -30% to -49%
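Secreted IL-1B measured by AlphaLISA bead assay after 16 h compound exposure of THP-1 cells; compounds (final up to 57.5 uM) added 1 h before LPS (250 ng/mL) and ATP (1.25 mM) stimulation; lower signal means less secretion.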
HT1080NT lethal – kills 2HG-producing HT-1080-NT fibrosarcoma cells. 360,000 compounds, 1.6% hits. Potency, µM (doses to about 46.1 µM), without a hit: at the highest dose activity, negative = less viability, most hits filed as cytotoxic. HT-1080-NT fibrosarcoma viability, CellTiter-Glo ATP luminescence, 48 h. AID 686970;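 note: NT is the 2HG producing partner of a matched IDH1 knockdown line; potency is the fitted concentration of half-maximal effect; 0% = DMSO-treated cells and -100% = media-only wells without cells; nearly all actives have a fitted effect of over 55% in size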
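Viability by CellTiter-Glo luminescence after 48 h compound exposure at 37C of HT-1080-NT cells (750/well, RPMI, 5% FBS). % activity scaled between DMSO wells and medium-only wells, then curve-fitted and categorized by curve class.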
12-LOX inh – ALOX12 (human) lipoxygenase inhibition; purified 12hLO, xylenol orange hydroperoxide absorbance; Potency, µM (top dose mostly 108 µM), inactives show at the top dose activity change, negative = inhibition, actives largely listed as inhibitors; 580,000 compounds, 1.1% hits; AID 1671190; note: potency is the fitted concentration of half-maximal effect
Target sequence (P18054 whole entry, looked up): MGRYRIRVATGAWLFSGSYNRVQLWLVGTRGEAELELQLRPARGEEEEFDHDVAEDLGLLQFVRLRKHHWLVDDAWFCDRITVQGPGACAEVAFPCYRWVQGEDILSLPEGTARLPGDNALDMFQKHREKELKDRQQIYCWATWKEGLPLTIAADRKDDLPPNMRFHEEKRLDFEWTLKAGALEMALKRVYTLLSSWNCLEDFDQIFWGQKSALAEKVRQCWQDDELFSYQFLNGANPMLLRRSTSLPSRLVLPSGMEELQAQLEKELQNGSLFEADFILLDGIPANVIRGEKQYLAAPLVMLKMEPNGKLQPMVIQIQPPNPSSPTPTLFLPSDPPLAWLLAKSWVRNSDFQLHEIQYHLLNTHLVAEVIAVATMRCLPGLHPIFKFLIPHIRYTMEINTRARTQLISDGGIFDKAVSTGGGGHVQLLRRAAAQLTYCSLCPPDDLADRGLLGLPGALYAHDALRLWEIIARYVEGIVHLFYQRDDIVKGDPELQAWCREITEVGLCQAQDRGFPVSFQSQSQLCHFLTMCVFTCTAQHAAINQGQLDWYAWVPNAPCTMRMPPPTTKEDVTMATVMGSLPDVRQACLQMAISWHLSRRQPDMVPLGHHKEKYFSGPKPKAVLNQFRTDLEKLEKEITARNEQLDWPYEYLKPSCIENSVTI
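Hydroperoxide product was detected by ferrous iron/xylenol orange as the 573 to 405 nm absorbance ratio. Arachidonic acid at 40 uM (final) was turned over for 30 min at room temperature by 150 nM human 12hLO, pH 7.0 Hepes buffer, after 15 min compound preincubation.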
DT40 TDP1 no CPT – qHTS for Inhibitors of human tyrosyl-DNA phosphodiesterase 1 (TDP1): qHTS in cells in absence of CPT | AID 686978, 2013 | DT40 Tdp1-/- hTDP1 cells, no CPT, ATP luminescence, 48 h | 420,000 compounds, 15% hits | Potency, µM (doses to about 46.2 µM), for inactives: at the highest dose activity change, negative = growth inhibition, hits mostly inhibitors; note: potency is the fitted concentration of half-maximal effect; nearly all actives have a fitted effect of over 55% in size
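Camptothecin absent (DMSO only). Human TDP1-complemented DT40 knockout cells, 400 cells/well, 37 °C for minimum 48 hr; ATP measured via CellTiter-Glo, 30 min dark incubation, luminescence.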
TDP1 cell CPT – growth inhibition of DT40 Tdp1-/-;hTDP1 cells with camptothecin (screen for TDP1 inhibitors); 420,000 compounds, 12% hits; chicken DT40 Tdp1-/-;hTDP1 cells + 20 nM CPT, ATP luminescence, 48 h; Potency, µM (series often up to 46.2 µM), for the others: top-dose activity change, negative = growth inhibition, usual class: inhibitors; AID 686979; note: potency is the fitted concentration of half-maximal effect; nearly all actives have a fitted effect of over 55% in size
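Chicken DT40 Tdp1-/- cells complemented with human TDP1, 400 cells/well, exposed to compounds plus 20 nM camptothecin for at least 48 h at 37 C; viability read as ATP content by CellTiter-Glo luminescence.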
HT1080 IDH1KD tx – kills HT-1080 cells with IDH1 knockdown; HT-1080 IDH1 knockdown viability, ATP luminescence, 48 h; Potency, µM (doses to about 46.1 µM), without a hit: at the top dose activity, negative = toxicity, usual class: cytotoxic; AID 686971; 360,000 compounds, 2% hits;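 note: potency is the fitted concentration of half-maximal effect; 0% = DMSO wells and -100% = cell-free medium wells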
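Using the IDH1-knockdown HT-1080 line run in the same batch and compound series as the NT line, viability after 48 h at 37 °C was determined by CellTiter-Glo luminescence and expressed as % activity.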
Active calls of the source: *; i = inactive; ? = inconclusive; . = no result shown; [ ] = remark or other dose. Unless noted, calls come from the whole dose curve; as a rule, active = well fitted curve in the direction sought with a large enough effect; inconclusive = small, poorly fitted or top-dose-only effect, or another doubt; inactive = no such curve, though single readings can be large; an effect the other way counts as inactive or inconclusive. Unless noted, % is set by controls: 0 for no effect and ±100 for the full control effect.

SMILES | IL1B secr inh | HT1080NT lethal | 12-LOX inh | DT40 TDP1 no CPT | TDP1 cell CPT | HT1080 IDH1KD tx
O=C(Nc1ccccc1)C1=C[C@H](c2ccc3c(c2)OCO3)C[C@H](OCCCCO)O1 | -14.7 | 22.4% | ? | ? | 25.9µM* | 6.8%
Oc1cccc2ccc(/C=C/c3ccccc3Cl)nc12 | 28.6 | -9.6% | -18.0% | 7.31µM* | 9.2µM* | -28.1%
Cc1ccnc(NCn2nnc3ccccc32)c1 | 26.1 | 0.7% | 2.7% | ? | 16.4µM* | 6.1%
COc1cc(N)c(Cc2nccc3cc(OC)c(OC)cc23)cc1OC | 18.3 | -5.2% | 0.6% | ? | ? | -10.2%
CCC(=O)N1CCc2cc(Br)cc(S(=O)(=O)N3CCCC(C(=O)Nc4ccc(CC)cc4)C3)c21 (configuration not stated) | . | . | -16.2% | ? | -17.0% | .
COc1cc(C2c3[nH]c4ccccc4c3CC3COC(=O)N32)cc(OC)c1O (configuration not stated) | 35.5 | ? | ? | 0.291µM* | 0.291µM* | ?
C[C@]12C(=O)N(c3ccc(F)cc3)C(=O)N1[C@@H]1c3ccccc3OC[C@@H]1[C@H]2c1ccccc1 | -9.6 | 0.0% | 4.9% | 18.4µM* | ? | -22.6%
COc1ccc(O)c(C(=O)c2coc(=N)c(C(=O)Nc3ccc(SC(F)F)cc3)c2)c1 | -54.4* | -10.2% | -16.4% | 18.4µM* | ? | -14.0%
CCn1c(N2CCN(Cc3ccc(Cl)cc3Cl)CC2)nc2c1c(=O)[nH]c(=O)n2C | . | . | -6.7% | . | . | .
O=C(CCCc1c[nH]c2ccccc12)NCC(=O)N1CCCCCNC(=O)CC1c1ccccc1 (configuration not stated) | . | . | 1.1% | . | . | .
COc1ccc(C2CC(c3ccccc3NS(=O)(=O)c3ccccc3)=NN2C(C)=O)cc1 (configuration not stated) | . | . | -8.3% | . | . | .
O=C(NCC(c1cccs1)N1CCOCC1)c1ccc(Cl)c(S(=O)(=O)N2CCOCC2)c1 (configuration not stated) | 52.4 | 17.3% | 9.6% | -25.4% | -9.1% | 15.3%
CCCC(=O)N1c2ccccc2C(=C2SC(C(=O)OC)=C(C(=O)OC)S2)C(=S)C1(C)C | 5.8 | 0.3% | 22.4µM* | 25.9µM* | 14.6µM* | 5.4%
C=CCC[C@@H](Cc1ccc(F)cc1)C(=O)OC[C@@H](Cc1c[nH]c2ccccc12)NC(=O)[C@H](CC=C)CC(=O)N[C@H](CO)Cc1ccccc1 | 90.6 | 20.6µM* | -36.1% | ? | ? | ?
CCCCNC(=O)c1cccc(NC(=O)c2nsc3ccccc23)c1 | . | . | 0.1% | ? | ? | .
COc1cccc(-c2cc(C(F)(F)F)n3ncc(C(=O)N4CCc5ccccc5C4)c3n2)c1 | -8.5 | 25.4% | ? | 18.4µM* | 16.4µM* | 15.7%
CC(=O)Nc1ccc(NC(=O)c2ccc(-n3c(C)ccc3C)cc2)cc1 | -67.5* | -3.4% | 4.1% | 16.4µM* | ? | -9.0%
Cc1nc(N)sc1-c1csc(Nc2ncccn2)n1 | -81.1* | ? | -22.9% | 18.4µM* | 16.4µM* | 20.6µM*
CCCNC(=O)NC(C)(C)C(=O)O | . | . | -13.8% | . | . | .
O=C(Nc1cccc(NC(=O)c2cccs2)c1)c1ccc([N+](=O)[O-])o1 | -101.8* | 10.3µM* | -5.7% | 3.66µM* | 3.26µM* | 23.1µM*
O=C(Nc1ccc(S(=O)(=O)N2CCCC2)cc1)c1ccccc1 | -24.2 | -12.7% | -0.7% | 23.1µM* | -28.2% | -5.1%
COC(=O)c1cn([C@H]2CO[C@H]3[C@@H]2OC[C@@H]3NC(=O)NC2CCCCC2)nn1 | . | . | 17.2%[176 µM] | . | . | .
Cc1ccc(C2=NC3(CCN(C(=O)c4cc(F)ccc4F)CC3)ON2)cc1 | . | . | 1.6% | . | . | .
CN(C)S(=O)(=O)c1ccc(Cl)c(C(=O)Nc2cc(Cl)cc3cccnc23)c1 | . | . | 1.9% | . | . | .
CCC(C(=O)NC1CCCCC1)n1nc(C)c2sc3ccccc3c2c1=O (configuration not stated) | . | . | 22.6% | 9.2µM* | 10.3µM* | .
SMILES | IL1B secr inh | HT1080NT lethal | 12-LOX inh | DT40 TDP1 no CPT | TDP1 cell CPT | HT1080 IDH1KD tx
Cc1ccc2nc(-c3cccc(S(=O)(=O)N(C)C)c3)cn2c1 | -13.9 | 9.6% | 7.4% | ? | ? | 4.8%
COc1ccc(C(CNC(=O)c2ccc(C)cc2)N2CCOCC2)cc1 (configuration not stated) | . | . | -0.9% | ? | ? | .
CC(C)C[C@H]1CNC(=S)N1C[C@H]1CCCN1C[C@H](Cc1ccc(O)cc1)N1C[C@H](CC(C)C)N(CC2CCCCCC2)C1=S | ? | ? | -10.9% | 20.6µM* | 16.4µM* | ?
CC(=Nc1ccc(O)cc1)c1sc2ccccc2c1O | -4.8 | -10.5% | 0.0% | 13µM* | 14.6µM* | -20.8%
COc1ccc(COc2ccc(C#N)cc2OC)cc1F | . | . | -8.1% | . | . | .
O=[N+]([O-])c1cccc(-c2nc3ccc([N+](=O)[O-])cc3[nH]2)c1 | -16.4 | 4.8% | 0.0% | 20.6µM* | 10.3µM* | 5.3%
COc1ccccc1OCCNC(=O)c1ccc(Cn2ccn3nc4c(c3c2=O)CCCC4)cc1 | . | . | -6.7% | . | . | .
CC(C)c1ccccc1NC(=O)CCc1ncc(-c2ccccc2)o1 | . | . | 2.5% | . | . | .
COc1ccc2cc(/C=N/O)c(Cl)nc2c1 | -15.8 | -16.3% | -6.5% | ? | -15.4% | -9.0%
CCOC(=O)c1sc(=S)n(-c2ccccc2Cl)c1SC | -67.4* | -17.5% | -25.8% | ? | ? | -8.5%
CN1CCN(c2ccccc2NC(=O)C(Cc2ccccc2)n2cccc2)CC1 (configuration not stated) | -29.5 | -17.4% | 3.0% | ? | 25.9µM* | -13.5%
C#CCOCCOCCOCCNc1nc(N2CCN(C(=O)CCCCCCCCCCNC(=O)Cn3cc(CCCCCN)nn3)CC2)nc(N2CCN(C(=O)CCCCCCCCCCNC(=O)[C@H]([C@@H](C)CC)n3cc(CCCCN=C(N)N)nn3)CC2)n1 | -109.6* | ? | . | ? | 20.6µM* | ?
O=C(NCc1ccc(Cl)nc1)c1cccn2cncc12 | . | . | 67.8%[176 µM] | . | . | .
Cc1ccc(Cn2nc(C)c(C(=O)NCC(c3cccs3)N3CCOCC3)c2Cl)cc1 (configuration not stated) | 8.4 | 2.6% | -14.3% | 23.1µM* | 20.6µM* | -13.2%
CN(C)Cc1ccccc1C(O)(c1ccccc1)c1ccccc1 | -71.2* | ? | -12.4% | ? | 29.1µM* | -9.6%
Cc1ccc(-c2csc(-c3c[nH]c4ccccc34)n2)c(C)c1 | 13.6 | ? | -26.4% | ? | ? | 18.4µM*
CCOc1cc(CNCc2ccco2)ccc1OC | . | . | -15.5% | . | . | .
Cc1ccc(S(=O)(=O)N2C[C@@H]3[C@H]4CC[C@H](C4)[C@@H]3[C@@H](C)[C@H]2C#N)cc1 | 18.1 | 4.6% | ? | ? | 20.6µM* | 2.8%

Assay outcomes deposited in PubChem BioAssay by National Center for Advancing Translational Sciences (NCATS).
